Measured values reported in PubChem BioAssay AID1159580 (chemical genetic matrix, 2015).
“And” between values parts separate entries of the source, which are not always exact repeats. Identical values can stand only once. Out of some 5,500 compounds screened, about 2,000 (36%) were called active. About 18% were inconclusive and are not listed. Cut-off read from the data, not from the text of the source: active = normalized growth mostly below about 0.91 (no sharp cut-off); inconclusive = no clear call, values can overlap the other calls; inactive = mostly above about 0.92. The list shows a part of the results.

Experiment: chemical genetic growth profiling, strain panel (AID 1159580);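 note: tested at 20 µM; growth read once vehicle control cultures reached saturation at 30 °C; 1 = growth at the plate median or of vehicle wells; lower values mean less growth of the strain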
Details: S. cerevisiae deletion strains, growth OD

Measured: normalized growth

NCCCS(=O)(=O)O
inactive: locus YAL013W, strain DEP1, stronger effect = lower value 0.978 and 1.01 | locus YAL021C, strain ccr4, stronger effect = lower value 1 | locus YAL026C, strain drs2, stronger effect = lower value 1.04 | locus YAL030W, strain snc1, stronger effect = lower value 1.02 | locus YAL040C, strain CLN3, stronger effect = lower value 1.01 | locus YBL061C, strain skt5, stronger effect = lower value 1.02 | locus YBR009C, strain hhf1, stronger effect = lower value 1.02 | locus YBR021W, strain FUR4, stronger effect = lower value 1 | locus YBR023C, strain chs3, stronger effect = lower value 1.03 | locus YBR171W, strain sec66, stronger effect = lower value 1.02 | locus YBR229C, strain ROT2, stronger effect = lower value 0.955 | locus YBR231C, strain swc5, stronger effect = lower value 1.01 | locus YBR279W, strain paf1, stronger effect = lower value 1.01 | locus YCL011C, strain gbp2, stronger effect = lower value 1.02 | locus YCL016C, strain dcc1, stronger effect = lower value 1.01 | locus YCL029C, strain bik1, stronger effect = lower value 0.991 | locus YCL061C, strain MRC1, stronger effect = lower value 1.02 | locus YCL069W, strain vba3, stronger effect = lower value 1.02 | locus YCR088W, strain abp1, stronger effect = lower value 1.02 | locus YDL005C, strain med2, stronger effect = lower value 1.05 | locus YDL035C, strain GPR1, stronger effect = lower value 0.988 | locus YDL040C, strain nat1, stronger effect = lower value 1.01 | locus YDL074C, strain BRE1, stronger effect = lower value 1.03 | locus YDL101C, strain DUN1, stronger effect = lower value 0.982 | locus YDL134C, strain PPH21, stronger effect = lower value 0.985 | locus YDL185W, strain tfp1, stronger effect = lower value 0.982 | locus YDL192W, strain arf1, stronger effect = lower value 0.984 | locus YDR001C, strain nth1, stronger effect = lower value 1.02 | locus YDR069C, strain doa4, stronger effect = lower value 1.01 | locus YDR101C, strain arx1, stronger effect = lower value 0.999 | locus YDR137W, strain rgp1, stronger effect = lower value 1.03 | locus YDR150W, strain NUM1, stronger effect = lower value 0.964 and 1.02 | locus YDR159W, strain sac3, stronger effect = lower value 1.01 | locus YDR162C, strain NBP2, stronger effect = lower value 0.982 | locus YDR195W, strain ref2 1.02 | locus YDR297W, strain sur2, stronger effect = lower value 1.02 | locus YDR318W, strain mcm21, stronger effect = lower value 1 | locus YDR334W, strain swr1, stronger effect = lower value 1.03 | locus YDR335W, strain msn5, stronger effect = lower value 1.02 | locus YDR388W, stronger effect = lower value 0.997 | locus YDR392W, strain spt3, stronger effect = lower value 0.936 | locus YDR502C, strain sam2, stronger effect = lower value 0.982 | locus YEL003W, strain gim4, stronger effect = lower value 1.02 | locus YEL037C, strain rad23, stronger effect = lower value 1.02 | locus YEL061C, strain CIN8 (second series), stronger effect = lower value 1.03 | locus YEL061C, strain CIN8, stronger effect = lower value 0.981 | locus YER002W, strain NOP16, stronger effect = lower value 1.01 | locus YER015W, strain faa2, stronger effect = lower value 0.994 | locus YER016W, strain bim1, stronger effect = lower value 1.03 | locus YER110C, stronger effect = lower value 0.961 | locus YER111C, strain swi4, stronger effect = lower value 1.03 | locus YER155C, strain BEM2 (second series), stronger effect = lower value 1.02 | locus YER155C, strain BEM2, stronger effect = lower value 0.988 | locus YER167W, strain BCK2, stronger effect = lower value 1 | locus YFR010W, strain ubp6, stronger effect = lower value 1.04 | locus YGL078C, strain dbp3, stronger effect = lower value 0.977 | locus YGL086W, strain mad1, stronger effect = lower value 0.98 | locus YGL167C, strain pmr1, stronger effect = lower value 1.02 | locus YGL173C, strain kem1, stronger effect = lower value 1.03 | locus YGL227W, strain vid30, stronger effect = lower value 1.03 | locus YGL240W, strain doc1, stronger effect = lower value 1 | locus YGL248W, strain PDE1, stronger effect = lower value 0.985 | locus YGL253W, strain hxk2, stronger effect = lower value 1.04 | locus YGR078C, strain PAC10, stronger effect = lower value 1 | locus YGR135W, strain pre9, stronger effect = lower value 0.977 | locus YGR229C, strain SMI1, stronger effect = lower value 1 | locus YGR252W, strain gcn5, stronger effect = lower value 0.908 | locus YHR013C, strain ard1, stronger effect = lower value 1.02 | locus YHR027C, strain rpn1, stronger effect = lower value 1.03 | locus YHR030C, strain SLT2, stronger effect = lower value 0.984 and 1.01 | locus YHR079C, strain IRE1 (second series), stronger effect = lower value 0.989 | locus YHR079C, strain IRE1, stronger effect = lower value 0.996 | locus YHR094C, strain hxt1, stronger effect = lower value 0.999 | locus YHR129C, strain ARP1, stronger effect = lower value 0.989 | locus YHR142W, strain chs7, stronger effect = lower value 1.06 | locus YHR200W, strain rpn10, stronger effect = lower value 0.993 | locus YIL066C, strain RNR3, stronger effect = lower value 0.975 | locus YIL073C, strain SPO22, stronger effect = lower value 0.985 | locus YIL125W, strain kgd1, stronger effect = lower value 0.981 | locus YIR030C, strain dcg1, stronger effect = lower value 0.985 | locus YJL092W, strain hpr5, stronger effect = lower value 1.03 | locus YJL095W, strain BCK1 (second series), stronger effect = lower value 1.02 | locus YJL095W, strain BCK1, stronger effect = lower value 1.03 and 1.01 | locus YJL115W, strain asf1, stronger effect = lower value 1.03 | locus YJL129C, strain trk1, stronger effect = lower value 1.05 | locus YJL134W, strain LCB3, stronger effect = lower value 0.985 | locus YJL154C, strain vps35, stronger effect = lower value 1.02 | locus YJL164C, strain tpk1, stronger effect = lower value 1.01 | locus YJL166W, strain qcr8, stronger effect = lower value 1.02 | locus YJL168C, strain set2, stronger effect = lower value 0.996 | locus YJL187C, strain SWE1 (second series), stronger effect = lower value 0.983 | locus YJR043C, strain POL32, stronger effect = lower value 1.02 | locus YJR066W, strain TOR1, stronger effect = lower value 0.984 | locus YJR075W, strain HOC1, stronger effect = lower value 0.995
